Assay results published in PubChem BioAssay (Tox21).
Where “and” joins values, the source holds several entries; their conditions need not be identical. Equal entries are not always repeated. Results filed as inconclusive are left out. Entries that show only a call come without a potency. More than one record can exist for a structure, and the calls need not agree. Calls of active or inactive are those of the source. Unless noted, calls come from the whole dose curve; as a rule, active = well fitted curve in the direction sought with a large enough effect in the repeat runs; inconclusive = weak or mixed curves; inactive = no such curve, though single readings can be large; an effect the other way counts as inactive or inconclusive.

Assays:
[1] = qHTS assay to identify small molecule antagonists of the estrogen related receptor (ERR) signaling pathway from Tox21 library - cell viability counter screen (AID 1224834); note: nearly all actives have a fitted effect of over 30% in size; note: potency is the fitted concentration of half-maximal effect
Summary of the method: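 Fluorescence from CellTiter-Fluor gives the viability read-out, taken 30 min after reagent addition. Before that, ERR cells seeded 6 h earlier were incubated with compounds for 17.5 h at 37 C.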

[2] = target: Luciferin 4-monooxygenase (Photinus pyralis) (UniProt P08659); assay: qHTS assay to identify small molecule inhibitors of firefly luciferase (AID 1224835); note: nearly all actives have a fitted effect of over 25% in size; note: potency is the fitted concentration of half-maximal effect
Summary of the method: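 Inhibition of purified Photinus luciferase is measured by luminescence. Substrate levels (D-luciferin, ATP) sit at their KM values. Each compound is tested in a concentration series.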

[3] = target: Nuclear receptor subfamily 1 group I member 3 (Homo sapiens) (UniProt Q14994); assay: qHTS assay to identify small molecule antagonists of the constitutive androstane receptor (CAR) signaling pathway (AID 1224838);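 note: HepG2 cells stably expressing hCAR with CYP2B6 luciferase reporter stimulated by CITCO; nearly all actives have a fitted effect of over 40% in size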; note: potency is the fitted concentration of half-maximal effect
Summary of the method: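 HepG2-CYP2B6-hCAR cells; 4 h pre-incubation; cpd (15 conc) + CITCO 50 nM final; 24 h, 37 C/5% CO2; ONE-Glo, luminescence.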

[4] = target: Nuclear receptor subfamily 1 group I member 3 (Homo sapiens) (UniProt Q14994); assay: qHTS assay to identify small molecule agonists of the constitutive androstane receptor (CAR) signaling pathway (AID 1224839); note: nearly all actives have a fitted effect of over 15% in size; note: potency is the fitted concentration of half-maximal effect
Summary of the method: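 Readout: firefly luciferase luminescence via ONE-Glo. System: HepG2 double-stable for hCAR and CYP2B6-2.2kb. Conditions: 15-point compound titration, PK11195 at 0.75 uM final, 24 h incubation.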

[5] = target: Thyrotropin receptor (Homo sapiens) (UniProt P16473); assay: qHTS assay to identify small molecule agonists of the thyroid stimulating hormone receptor (TSHR) signaling pathway (AID 1224843; calls by dose curve; note: nearly all actives have a fitted effect of over 45% in size; note: potency is the fitted concentration of half-maximal effect)
Summary of the method: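 HEK293 cells stably bearing the thyrotropin receptor were plated at 800 cells/well and challenged with compound (30 min, RT). Accumulated cAMP was quantified via cAMP-d2 competing for cryptate-tagged antibody.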

[6] = qHTS assay to identify small molecule antagonists of the estrogen related receptor signaling pathway with the pleiotropic PPARgamma coactivator (PGC) from Tox21 10K library (AID 1224841; call rule not given here; note: actives are mostly falling curves and most rising ones were filed inactive; nearly all actives have a fitted effect of over 50% in size; note: potency is the fitted concentration of half-maximal effect)
Summary of the method: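 PGC/ERR cell line, 2,000 cells/well; 6 h pre-incubation 37 C/5% CO2; compounds (DMSO) pinned in; 18 h, 37 C; One-Glo, 30 min RT; luminescence.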

[7] = qHTS assay to identify small molecule agonists of the estrogen related receptor signaling pathway with the pleiotropic PPARgamma coactivator (PGC) from Tox21 10K library (AID 1224842); note: nearly all actives have a fitted effect of over 15% in size; note: potency is the fitted concentration of half-maximal effect
Summary of the method: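 Luminescence from One-Glo (30 min, room temperature) measured after PGC/ERR cells had 18 h at 37 C with pinned compound (23 nL in DMSO). Cells had been seeded at 2,000 per well and pre-incubated 6 h.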

[8] = qHTS assay to identify small molecule agonists of the constitutive androstane receptor (CAR) signaling pathway - cell viability counter screen (AID 1224836); note: nearly all actives have a fitted effect of over 45% in size; note: potency is the fitted concentration of half-maximal effect
Summary of the method: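 Double-stable HepG2 hepatoma cells (hCAR plus CYP2B6-2.2kb) are treated for 23 h at 37 C with test compounds in 15-point concentration series. PK11195 at 0.75 uM final is co-added. Cell viability is quantified by CellTiter-Fluor.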

[9] = qHTS assay to identify small molecule antagonists of the constitutive androstane receptor (CAR) signaling pathway - cell viability counter screen (AID 1224837); note: series mostly up to about 92 µM; nearly all actives have a fitted effect of over 45% in size
Summary of the method: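 HepG2-CYP2B6-hCAR cells, 2500/well, 4 hr pre-incubation; compound titration, 15 conc.; CITCO 50 nM final; 23 hr, 37 C/5% CO2; CellTiter-Fluor, fluorescence intensity.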

[10] = qHTS assay to identify small molecule antagonists of the estrogen related receptor signaling pathway with the pleiotropic PPARgamma coactivator (PGC) from Tox21 10K library - cell viability counter screen (AID 1224840; active = well fitted cell-killing curve with a large enough effect in the repeat runs, not every such curve was filed as active; note: nearly all actives have a fitted effect of over 40% in size; note: potency is the fitted concentration of half-maximal effect)
Summary of the method: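 PGC/ERR cells, 2,000/well; 6 h pre-incubation 37 C/5% CO2; cpd in DMSO via pin tool; 17.5 h 37 C; CellTiter-Fluor, 30 min; fluorescence.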

Chain of Thyrotropin receptor (Homo sapiens) (P16473 whole entry, looked up): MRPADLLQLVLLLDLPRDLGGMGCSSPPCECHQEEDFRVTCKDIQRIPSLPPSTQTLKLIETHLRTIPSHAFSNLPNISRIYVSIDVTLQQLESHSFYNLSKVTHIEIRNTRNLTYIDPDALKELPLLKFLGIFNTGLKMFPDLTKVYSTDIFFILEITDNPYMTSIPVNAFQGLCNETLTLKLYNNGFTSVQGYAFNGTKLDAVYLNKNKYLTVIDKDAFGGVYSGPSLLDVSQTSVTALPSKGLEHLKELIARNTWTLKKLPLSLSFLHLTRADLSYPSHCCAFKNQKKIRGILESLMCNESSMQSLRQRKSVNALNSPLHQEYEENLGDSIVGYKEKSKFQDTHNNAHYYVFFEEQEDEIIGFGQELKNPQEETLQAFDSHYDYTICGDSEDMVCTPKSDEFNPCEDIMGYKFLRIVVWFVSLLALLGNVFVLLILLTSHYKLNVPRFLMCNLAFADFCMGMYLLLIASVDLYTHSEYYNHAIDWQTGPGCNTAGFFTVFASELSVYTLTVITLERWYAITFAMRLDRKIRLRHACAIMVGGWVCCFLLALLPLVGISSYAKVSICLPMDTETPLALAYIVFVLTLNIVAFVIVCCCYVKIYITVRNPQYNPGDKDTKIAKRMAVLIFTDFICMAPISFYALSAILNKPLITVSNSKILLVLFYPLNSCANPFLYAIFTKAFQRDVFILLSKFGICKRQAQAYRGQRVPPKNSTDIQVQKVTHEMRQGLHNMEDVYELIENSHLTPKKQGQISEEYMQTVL
Chain of Luciferin 4-monooxygenase (Photinus pyralis) (P08659 whole entry, looked up): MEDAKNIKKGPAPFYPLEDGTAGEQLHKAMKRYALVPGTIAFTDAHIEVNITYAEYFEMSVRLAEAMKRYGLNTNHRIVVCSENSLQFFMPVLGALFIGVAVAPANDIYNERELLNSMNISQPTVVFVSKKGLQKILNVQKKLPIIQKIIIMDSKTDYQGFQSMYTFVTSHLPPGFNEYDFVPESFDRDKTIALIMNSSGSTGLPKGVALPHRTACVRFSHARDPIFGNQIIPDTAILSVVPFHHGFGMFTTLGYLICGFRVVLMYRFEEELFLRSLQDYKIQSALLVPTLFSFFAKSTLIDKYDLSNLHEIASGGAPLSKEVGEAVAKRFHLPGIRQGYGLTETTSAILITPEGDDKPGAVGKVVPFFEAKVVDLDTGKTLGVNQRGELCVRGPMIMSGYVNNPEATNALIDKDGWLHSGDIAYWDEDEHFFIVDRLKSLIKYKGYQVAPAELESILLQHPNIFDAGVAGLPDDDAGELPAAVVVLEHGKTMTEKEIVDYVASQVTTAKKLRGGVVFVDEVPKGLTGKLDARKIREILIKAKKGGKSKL
Chain of Nuclear receptor subfamily 1 group I member 3 (Homo sapiens) (Q14994 whole entry, looked up): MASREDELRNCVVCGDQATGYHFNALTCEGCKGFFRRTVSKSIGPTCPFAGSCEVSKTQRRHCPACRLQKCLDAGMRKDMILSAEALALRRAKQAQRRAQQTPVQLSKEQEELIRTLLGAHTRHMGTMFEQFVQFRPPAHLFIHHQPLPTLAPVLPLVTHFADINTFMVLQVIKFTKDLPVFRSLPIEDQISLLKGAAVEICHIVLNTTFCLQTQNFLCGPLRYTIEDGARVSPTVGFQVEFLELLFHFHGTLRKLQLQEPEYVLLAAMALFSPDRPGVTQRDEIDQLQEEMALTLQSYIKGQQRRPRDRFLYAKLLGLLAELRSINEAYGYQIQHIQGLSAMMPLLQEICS

| Compound | Potency [1] | Potency [2] | Potency [3] | Potency [4] | Potency [5] | Potency [6] | Potency [7] | Potency [8] | Potency [9] | Potency [10] |
| --- | --- | --- | --- | --- | --- | --- | --- | --- | --- | --- |
| CN1CCN(Cc2cc(-c3ccc4[nH]c(=O)oc4c3)co2)[C@@H](c2ccc(F)cc2)C1 | 23.4 µM (active) | inactive | inactive | inactive | 13.2 µM (active) | – | – | – | – | – |
| Nc1ccc(NCCO)c([N+](=O)[O-])c1 | 48.6 µM (active) | 35.6 µM (active) | inactive | inactive | – | inactive | inactive | – | – | – |
| COC(=O)C1=C(C)NC(C)=C(C(=O)OCCN2CCN(C(c3ccccc3)c3ccccc3)CC2)C1c1cccc([N+](=O)[O-])c1 (stereo not drawn) | 11.9 µM (active) | inactive | inactive | inactive | inactive | 9.44 µM (active) | inactive | – | – | – |
| c1ccc(SSc2ccccc2)cc1 | inactive | – | 43.6 µM (active) | inactive | – | – | – | inactive | inactive | inactive |
| C=CCn1c(=O)n(CC=C)c(=O)n(CC=C)c1=O | inactive | inactive | – | – | inactive | – | – | inactive | inactive | inactive |
| CC(N=C(NC#N)Nc1ccncc1)C(C)(C)C (stereo not drawn) | inactive | inactive | – | – | inactive | – | – | inactive | inactive | inactive |
| O=C(O)c1cc(N=Nc2ccc([N+](=O)[O-])cc2)ccc1O | 47.7 µM (active) | 0.878 µM (active) | inactive | 0.673 µM (active) | inactive | inactive | 9.51 µM (active) | – | – | – |
| O=c1[nH]c2ccccc2n1CCCN1CCN(C(c2ccccc2)c2ccccc2)CC1 | 23.7 µM (active) | inactive | – | inactive | inactive | – | – | – | – | 23.7 µM (active) |
| COc1ccc(-c2coc3cc(O)ccc3c2=O)cc1 | inactive | 2 µM (active) | – | – | inactive | – | – | inactive | inactive | inactive |
| CCCCCCCCCCCCOCCOCCOCCOCCOCCOCCOCCOCCOCCO | 26.6 µM (active) | inactive | inactive | inactive | – | 5.31 µM (active) | inactive | – | – | – |
| OCCN1CCN(CCCN2c3ccccc3Sc3ccc(C(F)(F)F)cc32)CC1 | 29.8 µM (active) | inactive | inactive | inactive | inactive | inactive | – | – | – | 29.8 µM (active) |
| O=c1[nH]c(=O)n([C@H]2C[C@H](O)[C@@H](CO)O2)cc1F | inactive | inactive | – | – | inactive | – | – | inactive | inactive | inactive |
| Nc1ccc(Oc2ccc(Cl)cc2)cc1 | inactive | – | inactive | – | inactive | inactive | inactive | inactive | inactive | inactive |
| CCCCCCCCCCCCCC[N+](C)(C)Cc1ccccc1 | 62.1 µM (active) and 23.7 µM (active) and 22.4 mM (active) | inactive | inactive | inactive | 43.9 µM (active) | 31.1 µM (active) and 11.9 µM (active) and 15.8 mM (active) | inactive | – | – | 62.1 µM (active) and inactive |
| Cc1cc(=O)oc2cc(O)cc(O)c12 | inactive | inactive | inactive | – | inactive | – | inactive | – | inactive | inactive |
| Sc1nc2ccccc2s1 | inactive | – | inactive | inactive | inactive | inactive | inactive | inactive | inactive | – |
| O[C@@H]([C@H](O)[C@H](O)CBr)[C@H](O)CBr | inactive | inactive | – | – | inactive | – | – | inactive | inactive | inactive |
| O=[N+]([O-])c1ccc(O)cc1C(F)(F)F | 15.4 µM (active) | inactive | – | inactive | inactive | inactive | – | – | – | 17.2 µM (active) |
| O=C1c2ccccc2C(=O)N1SC1CCCCC1 | 68.6 µM (active) | 25.2 µM (active) and 17.8 µM (active) | 68.5 µM (active) | inactive | inactive | – | – | inactive | – | inactive |
| CCCCN(CCCC)CC(O)c1cc(Cl)cc2c1-c1ccc(Cl)cc1/C2=C/c1ccc(Cl)cc1 (stereo not drawn) | 26.6 µM (active) | inactive | inactive | – | inactive | inactive | inactive | inactive | – | – |
| CCCC(=O)OC(C)(C)Cc1ccccc1 | inactive | – | inactive | inactive | – | – | – | inactive | inactive | inactive |
| COCCOc1cc2cc(C(=O)NC3CCN(C(C)C)CC3)n(CC(=O)Nc3ccc(Cl)cn3)c2cn1 | inactive | inactive | – | – | inactive | – | – | – | inactive | inactive |
| O=C(O)[C@H](O)[C@@H](O)[C@H](O[C@@H]1O[C@H](CO)[C@H](O)[C@H](O)[C@H]1O)[C@H](O)CO | inactive | inactive | – | – | inactive | – | – | inactive | inactive | inactive |
| CCCCC/C=C\C/C=C\CCCCCCCC(=O)O | inactive | 78.3 µM (active) and inactive | – | – | inactive | – | – | inactive | inactive | inactive |
| CC(=O)[C@H]1CC[C@H]2[C@@H]3CCC4=CC(=O)CC[C@]4(C)[C@H]3CC[C@]12C | 30.5 µM (active) and 30.6 µM (active) | inactive | – | – | inactive | 27.1 µM (active) and 13.7 µM (active) | inactive | – | inactive | – |
| CC(CCc1ccccc1)NCC(O)c1ccc(O)c(C(N)=O)c1 (stereo not drawn) | 27.3 µM (active) | inactive | inactive | inactive | – | – | – | 30.6 µM (active) | – | inactive |
| Cc1cc(-c2ccc(N=Nc3cc(S(=O)(=O)O)c4ccccc4c3N)c(C)c2)ccc1N=Nc1cc(S(=O)(=O)O)c2ccccc2c1N | inactive | inactive | – | inactive | inactive | 12.3 µM (active) | inactive | – | – | inactive |
| [Cu+] | inactive | 35.6 µM (active) | – | – | inactive | – | – | inactive | inactive | inactive |
